About 13,000 (3.2%) of roughly 400,000 compounds were called active. Inconclusive results (about 18%) are left out. Only a selection was taken, and actives are over-represented in it overall. Unmarked numbers belong to inactive results. The call rests on the fitted dose curve; in most records, active means well fitted cell-killing curve with a large enough effect; inconclusive means small, poorly fitted or top-dose-only effect, or effect the other way; inactive means flat fitted curve, though single readings scatter.
Test: qHTS assay for MDR1-selective chemotherapeutics: Primary screen using the drug-selected MDR subline cells KB-V1; further: nearly all actives have a fitted effect of over 60% in size
Conditions: KB-V1 MDR cells viability, CellTiter-Glo, 72 h; series mostly up to 46.1 µM; activity change, negative = cytotoxicity: at the top concentration
Summary of the method: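 KB-V1 MDR subline cells in DMEM (phenol-red free, 10% FBS) exposed to compounds in qHTS concentration series for 72 h at 37 degrees C. Viability read by CellTiter-Glo luminescence; concentration-effect curves fitted after normalization and correction.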
On the % scale 0 is the no-effect control and ±100 the full control effect; potency means the concentration at half of the fitted maximal effect.

Row | SMILES | activity change, negative = cytotoxicity [%] | Potency
1 | CC1(C(=O)NS(=O)(=O)Cc2cccc(Cl)c2)CCN1C(=O)Cc1ccc(Cl)cc1Cl (stereo unspecified) | 3.11 | 
2 | Cc1cc(Nc2ccc(Br)cc2)nc2ccccc12 | 0 | 
3 | CCN1CCN(c2ccc([N+](=O)[O-])cc2C(=O)c2ccc(Cl)cc2)CC1 |  | 23.1 µM (active)
4 | CCCc1c(-c2ccccc2F)ncn1Cc1ccccc1OC |  | 20.6 µM (active)
5 | Cc1ccc(-n2c(C)cc(/C=N/Nc3ccc([N+](=O)[O-])cn3)c2C)c(C)c1 | -22.1 | 
6 | CC(=O)c1cccc(-c2cnc3c(NC=O)cc(-c4ccc(N5CCN(C)CC5)cc4)cn23)c1 | 1 | 
7 | CC1CCN(C(=O)c2cccc(S(=O)(=O)N3CCCc4ccccc43)c2)CC1 | -25.6 | 
8 | CSc1ncccc1C(=O)N1CCCC(CCC(=O)NCc2ccccc2F)C1 (stereo unspecified) | -19.4 | 
9 | CCc1ccccc1OCCSc1nc(-c2cccs2)nc2cc(=O)[nH]n12 | -1.44 | 
10 | O=C(c1cc2c(s1)CCC2)N1CCN(c2ccccc2)CC1 |  | 20.6 µM (active)
11 | CCOC(=O)N1CCN(C(=O)c2ccc(S(=O)(=O)Nc3cccc(C(F)(F)F)c3)cc2)CC1 | -0.0688 | 
12 | O=C(NCCN1CCOCC1)C1CCN(S(=O)(=O)c2ccccc2)CC1 | 1.81 | 
13 | CCOc1ccc(CCN2C(=S)N([C@@H](CC(C)C)CN3CCC[C@@H]3CN3C(=S)NC[C@@H]3Cc3ccc(O)cc3)C[C@@H]2CC(C)C)cc1 | -22.3 | 
14 | O=C(Cn1nnc(-c2ccc(CN3CCOCC3)cc2)n1)NC1CCCCC1 |  | 23.1 µM (active)
15 | CSCCC(NC(=O)COc1ccccc1)C(=O)N(C)CC(=O)Nc1ccc(C)cc1 (stereo unspecified) |  | 16.4 µM (active)
16 | COc1ccccc1-n1c(-c2ccc(C)cc2)cn2c3c(=O)n(C)c(=O)n(C)c3nc12 | 27.5 | 
17 | O=C(COc1ccccc1C(=O)Nc1ccccc1)Nc1cccc(F)c1 | 18.7 | 
18 | CCCCCCN1CCN(C2CN(Cc3cn(CCCCCC)nn3)S(=O)(=O)C2)CC1 (stereo unspecified) | -17.4 | 
19 | Cc1ccc(C)c2[nH]c(=O)c(CCNC(=O)c3cccs3)cc12 | -0.813 | 
20 | CN(Cc1cnccn1)C(=O)c1cc(COc2cccc(C(F)(F)F)c2)on1 | -13.2 | 
21 | O=C(c1cnn(-c2ccc(Cl)cc2)c1)c1ccccc1O | -26.8 | 
22 | CCN(CC)CCNc1ncnc2c1cnn2-c1cc(Cl)ccc1C | -1.34 | 
23 | Cc1[nH]c2ccccc2c1C(=O)C(=O)N(C)c1ccccc1 | 10.4 | 
24 | O=S1(=O)C[C@@H](N2CCN(CCO)CC2)[C@H](COCc2ccccc2)N1 | -9.39 | 

Row | SMILES | activity change, negative = cytotoxicity [%] | Potency
25 | CC1CC(NC(=S)N(C)C)CC(C)(C)C1 (stereo unspecified) | -7.02 | 
26 | C[C@H]1CN([C@@H](C)CO)C(=O)CCCn2cc(nn2)CO[C@@H]1CN(C)S(=O)(=O)c1ccc(-c2ccccc2)cc1 | 13.4 | 
27 | C=CCn1c(SCC(=O)NCCCO)nc2sc3c(c2c1=O)CCC3 | -0.705 | 
28 | COc1ccccc1NC(=O)C1=C(C)Nc2ncnn2C1c1sccc1C (stereo unspecified) | 0 | 
29 | CC(=O)c1cccc(-c2cnc3c(NC=O)cc(-c4cccc(C(=O)N(C)C)c4)cn23)c1 | 14.1 | 
30 | O=C(NCc1ccccc1)C1c2ccccc2OCC(=O)N1C1CC1 (stereo unspecified) | 10.6 | 
31 | COc1ccc(C(=O)Cc2cnn(-c3ccccc3)c2)c(O)c1 | 6.65 | 
32 | O=C(Cc1ccc([N+](=O)[O-])cc1)Nc1ccc(C(=O)N2CCOCC2)cc1 | -16.5 | 
33 | COc1ccc(C)cc1N(CC(=O)N1CCC(C)CC1)S(=O)(=O)c1ccc(C)cc1 | -20 | 
34 | CCCn1c(NCc2ccc(N(CC)CC)cc2)nc2ccccc21 | -22.9 | 
35 | O=C(Cn1nc(C(F)(F)F)c2c1CCC2)NCc1ccc(F)cc1 |  | 11.6 µM (active)
36 | CC(C)n1ncc2c(C(=O)NCc3ccccc3CN(C)C)cc(C3CC3)nc21 | 28.4 | 
37 | CCn1c(SCC(=O)NCc2ccco2)nnc1-c1ccc(N)cc1 | 0 | 
38 | Cc1ccccc1-n1nnnc1SCCCC(=O)c1ccc(F)cc1 |  | 6.51 µM (active)
39 | CC(=O)Nc1cccc(-c2ccnc3c2CC(C)(C(=O)NCc2ccco2)O3)c1 (stereo unspecified) | -1.06 | 
40 | COc1ccccc1OCCCCCCN1CCN(C)CC1 | 20.9 | 
41 | CC[C@]1(O)C[C@@H]2CN(CCc3c([nH]c4ccccc34)[C@@](C(=O)OC)(c3cc4c(cc3OC)N(C)[C@H]3[C@@](O)(C(=O)OC)[C@H](OC(C)=O)[C@]5(CC)C=CCN6CC[C@]43[C@@H]65)C2)C1 |  | 5.17 µM (active)
42 | C=CCn1c(SCC(=O)NC(=O)Cc2ccccc2)nc2ccccc2c1=O | 0 | 
43 | CC1(C(=O)NCC2CCOCC2)Cc2c(-c3cccc(C(N)=O)c3)ccnc2O1 (stereo unspecified) | 3.72 | 
44 | COc1ccc(C(=O)C(OP(=O)(OC)OC)c2ccccc2OC)cc1 (stereo unspecified) | -16.5 | 
45 | CCCn1c(NCc2ccccc2F)nc2ccccc21 | -3.96 | 
46 | O=C(NCc1ccco1)c1ccc(Cn2c(=O)c3sccc3n(Cc3ccc(F)cc3)c2=O)cc1 | -10.9 | 
47 | CCC1NC(=O)c2cccnc2-n2c1nc1ccc(C)cc1c2=O (stereo unspecified) | -15.4 | 
48 | COc1cc(C(O)c2nc(-c3cccc(C(=O)O)c3)cs2)ccc1F (stereo unspecified) | 0 | 

Row | SMILES | activity change, negative = cytotoxicity [%] | Potency
49 | COc1ccc(C(=O)NC2CC2)cc1OC1CCN(Cc2ccc(SC)cc2)CC1 | -8.65 | 
50 | CSc1ncnc2c1ncn2CC(=O)C1CCC2C3CCC4=CC(=O)CCC4(C)C3CCC12C (stereo unspecified) |  | 23.1 µM (active)
51 | O=C(Nc1cccc(-c2nnc(-c3ccccc3)o2)c1)C1CCCO1 (stereo unspecified) | -7.48 | 
52 | CCCCN(C=O)c1c(CC)nc2c(OCCC3CCCCC3)cccn12 | -22.3 | 
53 | CCn1c(C(O)c2cc(OC)ccc2OC)nc2ccccc21 (stereo unspecified) | 0 | 
54 | CCn1nccc1C(=O)Nc1ccc(Cl)c(Cl)c1 | 3.02 | 
55 | Cc1ccc(-c2nc3c(Cl)cc(C(F)(F)F)cn3c2Cc2cccc(Cl)c2)cc1 | -0.482 | 
56 | CC(=O)N1C[C@@H](CO)[C@@H](N(C)C(=O)c2ccco2)C[C@H]1c1ccccc1 | 12.2 | 
57 | COc1ccc(S(=O)(=O)N2CCN(C(=S)NCC3CCCO3)CC2)cc1OC (stereo unspecified) | -5.5 | 
58 | Cc1ccc(S(=O)(=O)N2CCCCC2)cc1NC(=O)CCNC(=O)c1ccccc1Cl | -2.44 | 
59 | O=C(NC1C2CC3CC(C2)CC1C3)c1ccc(N2CCNCC2)c([N+](=O)[O-])c1 (stereo unspecified) | -24.8 | 
60 | COc1ccc(-c2cc(NCc3ccc(F)cc3)n3cnnc3n2)cc1 | -27.6 | 
61 | CC(C)CCNC(=O)CSc1nc2ccccc2nc1Cc1ccc(Cl)cc1 | 10.5 | 
62 | CCCSc1nc2sc3c(c2c(=O)n1-c1cccc(Br)c1)CC(C)(C)OC3 | -22.2 | 
63 | Cc1cccc2c1-c1sc(C(=O)Nc3ccc(F)cc3F)cc1CO2 | 2.92 | 
64 | CCOc1ccc(S(=O)(=O)NCCC(=O)NNC(=O)c2ccc(F)cc2)cc1 | 19.8 | 
65 | COc1ccc(S(=O)(=O)Nc2ccc3oc(C)c(C(C)=O)c3c2)cc1 |  | 2.59 µM (active)
66 | COc1ccc(N=Cc2c(O)[nH]c3ccccc23)cc1OC |  | 6.51 µM (active)
67 | CCOC(=O)N1CCN(C(=O)c2ccc3c(c2)N(Cc2ccc(C)cc2)CCS3)CC1 |  | 3.26 µM (active)
68 | OCCc1ccc(NCCc2ccco2)cc1 | 20.5 | 
69 | O=c1[nH]c(CCl)nc2cc(-c3ccc(Cl)cc3)sc12 |  | 16.4 µM (active)
70 | COc1ccc(-c2nc3cnccn3c2NC2CCCCC2)cc1-c1cccc(Cl)c1 |  | 14.6 µM (active)
71 | O=C(NCc1ccccc1)C(c1ccc(F)cc1)N1CCN(C(=O)C2CCCO2)CC1 (stereo unspecified) | -9.25 | 
72 | CSCCC(NC(=O)c1ccccc1)C(=O)N1CCN(Cc2ccc(Cl)cc2)CC1 (stereo unspecified) |  | 18.4 µM (active)

Row | SMILES | activity change, negative = cytotoxicity [%] | Potency
73 | CCCCNC(=O)c1nc(C2CCN(S(=O)(=O)c3ccc(F)c(F)c3)CC2)oc1-c1cccc(C(F)(F)F)c1 | -6.49 | 
74 | CC(=O)NC(=S)NNC(=O)c1ccc(Br)cc1 | -2.46 | 
75 | Cc1ccc(S(=O)(=O)N[C@H](CO)C(C)C)cc1 | -2.47 | 
76 | Cc1nn(C)c2c1c(C(F)(F)F)cc(=O)n2C(C)C(=O)NCc1ccc(Cl)cc1 (stereo unspecified) | 4.71 | 
77 | COc1ccc(CCNC(=O)C(=O)NCC2CCCN2S(=O)(=O)c2cccs2)cc1OC (stereo unspecified) | -25.2 | 
78 | O=C(COc1ccccc1F)Nc1nc(-c2ccccn2)cs1 |  | 4.61 µM (active)
79 | CCOC(=O)c1c(-c2cccc(C)c2)csc1NC(=O)c1c(-c2ccccc2)noc1C |  | 11.6 µM (active)
80 | COc1cc(OC)c(OC)cc1/C=C1\C=Cc2ccccc21 | -1.45 | 
81 | O=C(Oc1ccc(-c2nc(-c3ccccn3)no2)cc1)c1ccccc1 |  | 7.31 µM (active)
82 | CC(C)c1cc(C(=O)N(C)C2CCCN(Cc3ccccc3F)C2)n(C)n1 (stereo unspecified) | -13.9 | 
83 | Cc1ccc(S(=O)(=O)N2CC3C(=O)C[C@@H](c4ccccc4Cl)N(S(=O)(=O)c4ccc(C)cc4)C3CC2c2ccccc2)cc1 (stereo partly specified) | -27.9 | 
84 | COc1ccc(OC)c(-n2nnc3c(sc4nc(C)c(Br)c(C)c43)c2=O)c1 | 0.722 | 
85 | Cc1cc(Cl)ccc1NC(=O)Cc1ccc(NC(=O)N2CCCCc3ccccc32)cc1 | 5.96 | 
86 | C=CCn1nc(C(=O)OCC)cc1-c1sc(NC(=O)c2ccccc2)nc1C | -21.4 | 
87 | CCOc1ccc(CNC(=O)c2ccc3nc(CC)c(CC)nc3c2)cc1OC | 7.1 | 
88 | O=C1NC[C@H](Cc2ccc(O)cc2)N(C[C@H]2CCCN2C[C@H](Cc2ccccc2)N2C[C@H](Cc3ccccc3)N(CCc3ccccc3)C(=O)C2=O)C1=O | 10.8 | 
89 | CCOC(=O)[C@]12CCC=C1N(Cc1ccco1)C(=O)[C@H](CC(=O)N1CCSCC1)C2 | -25.8 | 
90 | OC(CBr)CN1CCCCC1 (stereo unspecified) | 6.25 | 
91 | O=C(Nc1cccc(S(=O)(=O)NC2=NCCC2)c1)c1ccc(F)cc1F | -4.99 | 
92 | C/C(COc1ccccc1)=N\NC(=O)c1nnn(-c2nonc2N)c1-c1ccc(C)cc1 | 17.6 | 
93 | CCc1nc2ccc(C(=O)N3CCN(S(=O)(=O)CC)CC3)cn2c1N(C=O)CCC(C)C | -1.32 | 
94 | CCN(CC)C(=O)C1=C(C)N(Cc2ccc(F)cc2)C(=O)C(CC(=O)NC2CCCC2)C1 (stereo unspecified) | 0 | 
95 | COc1ccccc1CCNC(=O)c1cnccn1 |  | 16.4 µM (active)
96 | O=C1CCC[C@@H]2C[C@@]3(C[C@@H]4CCN1[C@H]24)Nc1ccccc1NC3=NCc1ccccc1 | -4.8 | 

— PubChem BioAssay AID1347076 (National Center for Advancing Translational Sciences (NCATS), 2019)
